PKA-R1A activ: PKA-R1A complex activation. P00514+P68181. PKA-R1A dissociation, Cy5-IP20 fluorescence polarization; scaled: DMSO 0%, 113 µM cGMP 100%. activation, % at 11.4 µM. hit rate 0.083% among 340,000. AID 504707;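 active = percent activation above the mean of all tested compounds plus 3 SD, cut at about 19% in these data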;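 also: higher means more PKAc released from R1A so a rise in polarization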
Rpn11 block: Rpn11 (human) deubiquitinase inhibition; human 26S proteasome, Ub4-pepOG fluorescence polarization; 20S core pre-blocked with epoxomicin; calls only at 20 µM; hit rate 0.59% among 360,000; AID 588493;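 active = inhibition at 20 µM, scaled to each plate's controls, above about 33%, limit read from the data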
Target sequence (O00487 whole entry, looked up): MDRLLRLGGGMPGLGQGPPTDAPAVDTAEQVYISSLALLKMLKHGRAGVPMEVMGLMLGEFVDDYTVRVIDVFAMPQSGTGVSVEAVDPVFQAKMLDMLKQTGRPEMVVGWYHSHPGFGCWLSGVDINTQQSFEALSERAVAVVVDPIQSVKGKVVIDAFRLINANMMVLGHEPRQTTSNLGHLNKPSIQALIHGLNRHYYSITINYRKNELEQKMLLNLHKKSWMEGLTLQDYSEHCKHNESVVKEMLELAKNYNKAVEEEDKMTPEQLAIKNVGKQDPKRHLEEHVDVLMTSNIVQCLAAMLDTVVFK
Neddylation inh: inhibitors of human cullin neddylation; P61081+Q13564; TR-FRET cullin neddylation, biochemical; inhibition, % at 25 µM; hit rate 0.58% among 360,000; AID 651699; in the data active = inhibition above about 36%
PKA-R2B activ: activators of human PKA-R2B complex. PKA-R2B holoenzyme dissociation, Cy5-IP20 fluorescence polarization; R2B truncated from residue 108, S112A mutant; 0% DMSO only, 100% 113 µM cGMP. AID 504700. P22694+P31323. activation, % at 11.4 µM. hit rate 0.079% among 340,000;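 active = activation above a cutoff set at the mean over all compounds plus 3 SD, cut at about 18% in these data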;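 also: higher means more holoenzyme dissociation and a rise in polarization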
R1A FP artifact: fluorescence polarization artifact in PKA-R1A activator counter-screen. shares compounds with PKA-R1A activ. Cy5-IP20 peptide alone, fluorescence polarization artifact counterscreen. AID 504799. activation, % at 11.4 µM. hit rate 7% among 280;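 active = mean activation over triplicate runs exceeds the adjusted cutoff derived for the parent primary screen, cut at about 19% in these data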;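 also: no PKA protein present so any polarization rise reflects compound interference; 0% = tracer peptide mix alone and 100% = mix with added PKA catalytic subunit; higher means stronger polarization artifact and likely false positive in parent screen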
PKA-R1A confirm: confirmation of PKA-R1A complex activators | shares compounds with PKA-R1A activ | Cy5-IP20 fluorescence polarization, PKA-R1A holoenzyme dissociation | activation, % at 11.4 µM | hit rate 9% among 280 | AID 504800;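 active = mean activation over replicate wells exceeds the adjusted hit threshold taken from the earlier primary screen, cut at about 20% in these data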;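 also: 0% = holoenzyme mix with DMSO only and 100% = cGMP-activated control wells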
Neddyl inh conf: confirmation of human cullin neddylation inhibitors; shares compounds with Neddylation inh; TR-FRET cullin neddylation biochemical assay; calls only at 25 µM; hit rate 13% among 1,800; AID 652217; in the data active = inhibition above about 40%;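 also: neddylation substrate is the cullin 1 ring ligase complex with SKP2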
* = called active by the depositor; i = inactive; nt = not tested or not shown. Shown are actives, neighbours in structure and some others; about 1.3% of the full set was active somewhere.

SMILES	PKA-R1A activ	Rpn11 block	Neddylation inh	PKA-R2B activ	R1A FP artifact	PKA-R1A confirm	others
CCN(CC)CC(C)OC(=O)c1ccccc1Cl (stereo not drawn)	-5	i	1	-5	nt	nt
Fc1ccccc1N1CCN(C2CCN(Cc3c[nH]c4ccccc34)CC2)CC1	19*	i	4	-1	4	3
COc1ccc(CN2CCNC(=O)C2CC(=O)N(C)CCC2CCOCC2)c(OC)c1 (stereo not drawn)	-2	i	13	-18	nt	nt
Cc1cc(Br)c(NC(=O)CN2C(=O)NC3(CCOc4ccccc43)C2=O)c(Br)c1 (stereo not drawn)	20*	i	6	3	0	4
O=C(Nc1ccc(Oc2cccnc2)cc1)C1CCN(Cc2ccccc2)CC1	19*	i	-3	2	2	1
Cc1ccc(NC(=O)CN2C(=O)S/C(=C\c3ccc(OCC(=O)O)c(Br)c3)C2=O)cc1	-7	i	-14	0	nt	nt
CCCCCc1c(-c2ccc(F)cc2F)ncn1CCc1ccccc1OC	nt	nt	0	nt	nt	nt
Cc1cc(C(=O)COC(=O)c2ccc(CO)cc2)c(C)n1CC1COc2ccccc2O1 (stereo not drawn)	19*	i	-4	6	0	1
O=C(Nc1ccc(F)cc1F)c1ccco1	24*	i	-8	6	3	6
COc1ccc(-c2cn(-c3ccccc3)c3[n+]2CCS3)cc1	-7	i	2	1	nt	nt
COC(=O)c1c(NC(=S)Nc2ccccc2Cl)sc(C)c1C	21*	i	-32	-9	0	0
COc1cc(NC(=O)CNC(=O)Cn2cnc3sc(C)c(C)c3c2=O)cc(OC)c1OC	-4	i	6	-5	nt	nt
Cc1ccc(-c2nc3c(c(=O)[nH]c(=O)n3Cc3ccccc3)n2Cc2ccccc2)o1	-5	i	24	4	nt	nt
CC(=Nc1ccc(Br)cc1)c1sc2ccccc2c1O	-6	i	nt	-13	nt	nt
COc1ccc(/C=N/NC(=O)c2sc3nc(C)cc(C)c3c2N)cc1	-13	i	nt	-15	nt	nt
CCOC(=O)N/N=C/c1ccc(N(CC)CC)cc1O	23*	i	8	-14	4	4
CCOc1ccc2oc(C(=O)OCC(=O)NCc3ccc(OC)cc3)c(C)c2c1	-3	i	-24	0	nt	nt
Cc1cc2occ(CC(=O)O)c2cc1C	-6	i	-7	-5	nt	nt
O=C(Cn1cnc2ccccc2c1=O)Nc1ccc(S(=O)(=O)N2CCOCC2)cc1	19*	i	-7	2	0	3
CC(=O)Nc1cc(NC(C)=O)cc(C(=O)OCC(=O)c2ccc3c(c2)NC(=O)CO3)c1	7	i	-7	-5	nt	nt
O=C(C1=C(O)C(=O)N(Cc2ccco2)C1c1cccc(O)c1)c1ccco1 (stereo not drawn)	20*	i	-27	2	-1	-1
COc1cccc(/C=N/NC(=O)CCc2ccccc2)c1	23*	i	-2	-5	5	2
O=C1Nc2ccccc2Cc2ccccc21	20*	i	0	-2	2	3
Cc1cc(/C=C2/C(=N)N3C(c4ccccc4)=CSC3=NC2=O)c(C)n1-c1ccccc1	-4	i	5	1	nt	nt
Nc1nnnn1/N=C/c1ccccn1	21*	i	-4	-3	0	5
SMILES	PKA-R1A activ	Rpn11 block	Neddylation inh	PKA-R2B activ	R1A FP artifact	PKA-R1A confirm	others
CCC(CO)n1cnnc1-c1ccncc1 (stereo not drawn)	20*	i	0	7	3	-3
Cc1ccc2cc3c(N)c(C(=O)N4CCOCC4)sc3nc2c1	19*	i	-15	3	5	1
CC1=NN(c2ccccc2)C(c2ccco2)C1 (stereo not drawn)	20*	i	18	-6	-1	2
CCCC1=C(C(=O)OCC)C(c2sccc2C)n2ncnc2N1 (stereo not drawn)	19*	i	1	5	4	4
C=CCn1c(=NC(=O)CC)n(C)c2ccccc21	-2	i	3	-2	nt	nt
CC(NC(=O)C1CCCC1)C1CC2CCC1C2 (stereo not drawn)	20*	i	9	-3	2	0
O=[N+]([O-])c1cccc(C=NNc2ccccc2)c1	4	i	-28	-5	nt	nt
COc1ccc(OC)c(/C=C/C(=O)OCC(=O)NCc2ccccc2)c1	-4	i	nt	-3	nt	nt
COc1cc(C(C)=O)ccc1OCC(=O)OCCCOC(=O)COc1ccc(C(C)=O)cc1OC	0	i	2	2	nt	nt
COc1ccc(NC(=O)CN(C)S(=O)(=O)c2ccccc2)c([N+](=O)[O-])c1	-8	i	-12	2	nt	nt
CC(C)[C@H](NS(=O)(=O)c1ccc2c(c1)OCCO2)C(=O)OCC(=O)Nc1ccccc1	19*	i	4	0	-1	1
CN(Cc1ccccc1)C(=O)C1CCN(S(=O)(=O)c2ccc(-n3cnnn3)cc2)CC1	21*	i	3	10	3	2
N#C/C(=C/c1ccco1)C(N)=S	19*	i	64*	-3	2	3	Neddyl inh conf=i
C=CCn1c(N2CCCC2)nc2c1c(=O)[nH]c(=O)n2C	2	i	-5	-3	nt	nt
CCOC(=O)COc1ccc2c(c1)C(=O)CC(C)(C)O2	19*	i	nt	3	-1	-1
Cc1nc2ccc(S(=O)(=O)NCC(=O)Nc3cccc(F)c3)cc2s1	4	i	-9	-14	nt	nt
COc1cc(/C=N/NC(=O)c2nnn(-c3nonc3N)c2-c2cccs2)ccc1O	-2	i	-7	5	nt	nt
Cc1cccc(/C=N/n2c(-c3cc(-c4ccccc4)n[nH]3)n[nH]c2=S)c1	19*	i	12	4	-3	-2
O=C(CC1OC(=O)c2ccccc21)Nc1ccccc1N1CCOCC1 (stereo not drawn)	-13	i	-7	-4	nt	nt
COC(=O)c1c(C)cc(OC(C)=O)c(C)c1OC(C)=O	20*	i	-4	8	4	4
CC(C)C(=O)Nc1c2c(nc3c1CCC3)CCCC2	24*	i	-10	5	3	0
CSc1ccccc1NC(=O)CN(C)C(=O)/C=C/c1ccccc1	-4	i	-17	-2	nt	nt
O=C(N/N=C/c1sc(N2CCOCC2)nc1-c1ccccc1)c1ccccc1Cl	7	i	nt	8	nt	nt
CCC(O)(CC)C(=O)N(Nc1ccc(C)cc1)c1ccc(C)cc1	21*	i	-1	1	3	1
